These results are taken from PubChem BioAssay AID720706 (Broad Institute, 2013).

Each structure is given as a SMILES string. The campaign covered roughly 350,000 compounds. About 5,500 (1.6%) were called active.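 The calls were made as follows: active = significant combined selectivity score with lowered wild-type GFP, culture density cut under 30%, mutant RFP and density less affected; inactive = any of these conditions unmet.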 Many of the other results were omitted from the sample, so actives are more common in it than they were.

This test in a line: reduced GFP signal of wild-type E. coli, primary screen, bacterial rRNA inhibitor project, GFP/RFP fluorescence, OD600, single point (AID 720706). The following applies: E. coli WT GFP vs humanized-ribosome RFP mutants, 24 h; GFP signal change (wild-type ribosome): stronger effect = lower value, DMSO median 0, no signal -100; OD600 change: measured here: OD600 growth, DMSO median 0, no signal -100; RFP signal change: measured here: RFP humanized mutant strains, DMSO median 0, no signal -100, concentration not given here.
Consider `C[C@@H]1CN([C@H](C)CO)C(=O)c2cc(-c3cccc(F)c3)cnc2O[C@@H]1CN(C)C`, for which the GFP signal change (wild-type ribosome) was 2.27% (inactive), the OD600 change was found to be 6.45% and the RFP signal change is -2.92%.

For the molecule `COC(=O)[C@@H]1[C@@H](CO)[C@@H]2Cn3c(ccc(-c4ccccc4F)c3=O)[C@@H]2N1CC1CCOCC1`, the GFP signal change (wild-type ribosome) is 1.95% (inactive), the OD600 change stood at -6.47% and the RFP signal change was 6.87%.

For the molecule `CC(C)(C)C(=O)OCc1nc(-c2ccc(O)c(O)c2)cs1`, the GFP signal change (wild-type ribosome) was -25.8% (active), the OD600 change is -12.7% and the RFP signal change is -1.12%.

In the case of `O=C1CN(S(=O)(=O)Cc2ccccc2)C[C@@H]2[C@@H](c3ccc(C#Cc4cccc(F)c4)cc3)[C@@H](CO)N12`, the GFP signal change (wild-type ribosome) was -6.58% (inactive), the OD600 change was -36.6% and the RFP signal change is 26.9%.

Turning to `O=c1ccc2cc(S(=O)(=O)Nc3ccccc3F)ccc2o1`, the GFP signal change (wild-type ribosome) is 6.96% (inactive), the OD600 change is 12.1% and the RFP signal change stood at 8.39%.

For `O=C(N/N=C/c1ccc(OCc2ccccc2)cc1)c1ccc(O)cc1`, the GFP signal change (wild-type ribosome) is -18.6% (active), the OD600 change was 6.25% and the RFP signal change turned out to be 7.26%.

For the molecule `CCCc1c(C(=O)O)cnn1-c1ccc(Cl)cc1`, the GFP signal change (wild-type ribosome) was -6.54% (inactive), the OD600 change was -3.54% and the RFP signal change was 0.509%.

For `Cc1ccc(NS(=O)(=O)c2ccc(-c3coc(C)n3)cc2)c(C)c1`, the GFP signal change (wild-type ribosome) is -8.02% (inactive), the OD600 change was 1.15% and the RFP signal change stood at 7.38%.

For `CCC(=O)N1[C@@H](CO)[C@@H](c2ccccc2)C12CN(C(=O)c1cnccn1)C2`, the GFP signal change (wild-type ribosome) was -1.97% (inactive), the OD600 change came out at -9.38% and the RFP signal change amounted to 1.42%.

Regarding `O=C(Nc1ccccc1F)N[C@@H]1C=C[C@H](CC(=O)N2CCCCC2)O[C@@H]1CO`, the GFP signal change (wild-type ribosome) was 3.61% (inactive), the OD600 change was 6.08% and the RFP signal change is -0.341%.

On to `Cc1cccc(NS(=O)(=O)c2ccc(-c3cnc(C4CC4)o3)cc2)c1`, for which the GFP signal change (wild-type ribosome) was -8.12% (inactive), the OD600 change came to -53.1% and the RFP signal change is 16.8%.

For `Cc1cc(Nc2ccc(Br)cc2)nc2ccccc12`, the GFP signal change (wild-type ribosome) was -50.8% (active), the OD600 change was -41% and the RFP signal change was -13.6%.

As to `O=C1COc2ccc(C(=O)COC(=O)C3CC(O)CN3S(=O)(=O)c3ccc(Cl)cc3)cc2N1` (centres undefined), the GFP signal change (wild-type ribosome) is -11.8% (inactive), the OD600 change turned out to be -8.3% and the RFP signal change was 1.61%.

Take `N#C[C@@H]1[C@H](c2ccccc2)[C@H](CO)N1C(=O)CN1CCOCC1`: the GFP signal change (wild-type ribosome) is 13.7% (inactive), the OD600 change is 21.2% and the RFP signal change is 0.395%.

For the molecule `C[C@@H]1CCCCO[C@H](CN(C)S(=O)(=O)c2ccc(Cl)cc2)[C@H](C)CN([C@@H](C)CO)C(=O)c2cc(NS(=O)(=O)c3cn(C)cn3)ccc2O1`, the GFP signal change (wild-type ribosome) was -4.15% (inactive), the OD600 change was found to be -10.5% and the RFP signal change turned out to be 3.24%.

`CCC(C)(C)NC(=O)/C=C/c1cc(OC)c(OC)c(S(=O)(=O)N2CCc3ccccc32)c1`: the GFP signal change (wild-type ribosome) was 25% (inactive), the OD600 change was 13.4% and the RFP signal change was -10.2%.

`COc1ccc(S(=O)(=O)Nc2ccc3c(c2)C(=O)N([C@H](C)CO)C[C@@H](C)[C@@H](CN(C)CC2CCCCC2)O3)cc1`: the GFP signal change (wild-type ribosome) was 3.31% (inactive), the OD600 change stood at -3.13% and the RFP signal change is -1.7%.

As to `COc1ccc(C(=O)C2CCCN(Cc3cccn3-c3ccccn3)C2)c(C)c1` (centres undefined), the GFP signal change (wild-type ribosome) is -15.2% (inactive), the OD600 change came out at -23% and the RFP signal change stood at 0.721%.

For `Cc1cccc(N=Nc2c(O)[nH]c3ccc(F)cc23)c1`, the GFP signal change (wild-type ribosome) was -28.8% (active), the OD600 change came out at 13.6% and the RFP signal change came out at 8.49%.

Regarding `Cc1cc(C)c2c(-c3ccc(F)cc3)c(C#N)c(=O)n(C)c2n1`, the GFP signal change (wild-type ribosome) was 2.75% (inactive), the OD600 change is 5.62% and the RFP signal change turned out to be -1.52%.

On to `CS(=O)(=O)N1CC2(C1)[C@H](c1ccccc1)[C@@H](CO)N2C(=O)c1ccccc1`, for which the GFP signal change (wild-type ribosome) is -2.24% (inactive), the OD600 change was 8.82% and the RFP signal change is -1.96%.

On to `C=CCNc1nc(Nc2ccc(Cl)cc2)nc(OC)n1`, for which the GFP signal change (wild-type ribosome) is -33.3% (inactive), the OD600 change is -34% and the RFP signal change came out at -2.27%.

On to `Cc1ccc(S(=O)(=O)N(C)CC(=O)OCC(=O)N2CC(=O)Nc3ccccc32)cc1`, for which the GFP signal change (wild-type ribosome) was 2.71% (inactive), the OD600 change was found to be -0.97% and the RFP signal change is 0.17%.

`C[C@@H](Nc1nc(-c2ccccc2)nc2c1oc1ccccc12)C(=O)O`: the GFP signal change (wild-type ribosome) is -25.4% (active), the OD600 change is -3.54% and the RFP signal change is 7.03%.

Turning to `O=C(OCC(=O)c1cccs1)c1ccc([N+](=O)[O-])o1`, the GFP signal change (wild-type ribosome) was 9.6% (inactive), the OD600 change was 5.51% and the RFP signal change is 1.76%.

With `CC(C)(C)c1ccc(CCC2OCC(CN3CCOCC3)O2)cc1` (centres undefined), the GFP signal change (wild-type ribosome) is -33.2% (active), the OD600 change is -11.3% and the RFP signal change was determined as -5.34%.

Consider `COc1ccc(-c2nc(CCNC(=O)c3ccc(Br)o3)cs2)cc1`, for which the GFP signal change (wild-type ribosome) is -22.8% (inactive), the OD600 change is -75.5% and the RFP signal change is -22.8%.

As to `O=C(C[C@H]1C[C@H]2c3cc(NC(=O)C4CCOCC4)ccc3O[C@H]2[C@@H](CO)O1)NCCN1CCCCC1`, the GFP signal change (wild-type ribosome) was 5.5% (inactive), the OD600 change worked out at 7.29% and the RFP signal change is 1.6%.

For the molecule `Nc1ccc(N=Nc2ccccc2Cl)c(N)n1`, the GFP signal change (wild-type ribosome) was -31.4% (active), the OD600 change is -18.6% and the RFP signal change was -5.26%.

For `C[C@@H]1CN([C@@H](C)CO)C(=O)c2cc(NS(=O)(=O)c3ccccc3)ccc2O[C@@H]1CN(C)Cc1ccc(C(=O)Nc2ccccc2N)cc1`, the GFP signal change (wild-type ribosome) is -20.2% (active), the OD600 change was -5.29% and the RFP signal change came to 5.46%.

Take `O=C(c1ccccc1F)N1CC(=O)N2[C@H](CO)[C@@H](c3ccc(-c4cccnc4)cc3)[C@H]2C1`: the GFP signal change (wild-type ribosome) was 4.23% (inactive), the OD600 change turned out to be 20.3% and the RFP signal change was found to be 2.58%.

For the molecule `CN(c1ccccc1)S(=O)(=O)c1ccc(C(=O)NCc2cccnc2)cc1`, the GFP signal change (wild-type ribosome) was -0.96% (inactive), the OD600 change is -21.8% and the RFP signal change was 0.05%.

Consider `Cc1cccc(C)c1NC(=O)CNC(=O)Cc1ccc(Br)cc1`, for which the GFP signal change (wild-type ribosome) is 8.56% (inactive), the OD600 change was 16.5% and the RFP signal change was -1.39%.

For the molecule `COc1cccc(-c2ccc3c(c2)[C@@H]2[C@@H](CCN2C(=O)CN2CCOCC2)[C@H](CO)N3)c1`, the GFP signal change (wild-type ribosome) is -1.73% (inactive), the OD600 change is 12.1% and the RFP signal change was -1.6%.

Regarding `C[C@H](CO)N1C[C@H](C)[C@@H](CN(C)Cc2ccccc2)Oc2c(NC(=O)CCCCCC(=O)Nc3ccccc3N)cccc2C1=O`, the GFP signal change (wild-type ribosome) is -10% (inactive), the OD600 change was -16.3% and the RFP signal change came to 2.5%.

Consider `CCCN1C[C@@H](C)[C@@H](OC)CN(C)C(=O)c2cc(NC(=O)NC3CCCCC3)ccc2OC[C@H]1C`, for which the GFP signal change (wild-type ribosome) was 2.68% (inactive), the OD600 change was found to be 4.16% and the RFP signal change was -1.33%.

`COc1ccc(C(=O)C2CCCN(Cc3ccc4nonc4c3)C2)c(C)c1` (centres undefined): the GFP signal change (wild-type ribosome) is -32.5% (active), the OD600 change is -18.1% and the RFP signal change is -4.26%.

Consider `CCN(CC)CCOCCOc1ccc(Cl)c2ccccc12`, for which the GFP signal change (wild-type ribosome) was -15.6% (inactive), the OD600 change amounted to -34.8% and the RFP signal change was 10.8%.

Regarding `COc1cc(C(=O)NCC(=O)N2CC=C(c3ccccc3)CC2)cc(OC)c1OC`, the GFP signal change (wild-type ribosome) was -28.4% (active), the OD600 change is -22% and the RFP signal change is 0.011%.

Turning to `O=S(=O)(Cc1ccccc1)N1CCCCN2[C@@H](CO)[C@H](c3ccc(-c4ccccc4)cc3)[C@@H]2C1`, the GFP signal change (wild-type ribosome) is -9.68% (inactive), the OD600 change came to -41.9% and the RFP signal change turned out to be 18.6%.

`O=C(NC1CCCC1)[C@@H]1[C@@H](CO)[C@@H]2Cn3c(ccc(-c4ccc(F)cc4)c3=O)[C@H]1N2Cc1cocn1`: the GFP signal change (wild-type ribosome) is -0.879% (inactive), the OD600 change was determined as 4.54% and the RFP signal change was -1.31%.

Turning to `O=C(c1cnccn1)N1CC(=O)N2[C@H](C1)[C@@H](c1ccc(C3=CCCCC3)cc1)[C@@H]2CO`, the GFP signal change (wild-type ribosome) is 3.19% (inactive), the OD600 change is -21.9% and the RFP signal change was found to be 1.94%.

Take `COC(=O)c1c(C)oc(C)c1S(=O)(=O)NCc1ccc(Cl)cc1`: the GFP signal change (wild-type ribosome) was -11.3% (inactive), the OD600 change was -4.55% and the RFP signal change came to -0.764%.
